DT40 TDP1 CPT: DT40-hTDP1 cell growth loss with CPT | chicken DT40 Tdp1-/-;hTDP1 cells + 20 nM CPT, ATP luminescence, 48 h | Potency, µM (highest dose often 46.2 µM), inactives show at the top dose activity change, negative = growth inhibition, usual class: inhibitors | 12% of 420,000 active; further: on the % scale 0 is the no-effect control and ±100 the full control effect; nearly all actives have a fitted effect of over 55% in size
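Chicken DT40 Tdp1-/- cells complemented with human TDP1, 400 cells/well, exposed to compounds plus 20 nM camptothecin for at least 48 h at 37 C; viability read as ATP content by CellTiter-Glo luminescence.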
HT1080 IDH1KD tx: toxicity to HT-1080 IDH1 knockdown cells (counter line); HT-1080 IDH1 knockdown viability, ATP luminescence, 48 h; Potency, µM (highest dose often 46.1 µM), without a hit: at the top dose activity, negative = toxicity, most hits filed as cytotoxic; 2% of 360,000 active; AID 686971;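 further: 0% = DMSO wells and -100% = cell-free medium wells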
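After a 2 h attachment period, IDH1KD HT-1080 cells took pin-transferred compound for 48 h at 37 °C; ATP-based luminescence after 10 min room-temperature reagent incubation reported viability.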
TGFb SMAD3 inh: inhibitors of TGF-b signaling; Potency, µM (highest dose often 46.1 µM), for the others: top-dose activity, negative = inhibition, most hits filed as inhibitors; HepG2 CAGA-GFP TGF-b/SMAD3 reporter, GFP fluorescence, 18 h; TGF-beta stimulated, 500 pg/mL final; 1.2% of 410,000 active; further: on the % scale 0 is the no-effect control and ±100 the full control effect; nearly all actives have a fitted effect of over 65% in size
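TGF-beta reporter screen: HEPG2 CAGA-GFP, 1% FBS, 500 pg/mL TGF-beta final, 18 h; per-cell GFP summed per well; curves fitted and categorized by class.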
HT1080-NT tox: kills 2HG-producing HT-1080-NT fibrosarcoma cells. HT-1080-NT fibrosarcoma viability, CellTiter-Glo ATP luminescence, 48 h. 1.6% of 360,000 active. Potency, µM (highest dose often 46.1 µM), for the others: top-dose activity, negative = less viability, hits mostly cytotoxic. AID 686970;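 further: NT is the 2HG producing partner of a matched IDH1 knockdown line; 0% = DMSO-treated cells and -100% = media-only wells without cells; nearly all actives have a fitted effect of over 55% in size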
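Viability by CellTiter-Glo luminescence after 48 h compound exposure at 37C of HT-1080-NT cells (750/well, RPMI, 5% FBS). % activity scaled between DMSO wells and medium-only wells, then curve-fitted and categorized by curve class.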
DT40 TDP1 no CPT: qHTS for Inhibitors of human tyrosyl-DNA phosphodiesterase 1 (TDP1): qHTS in cells in absence of CPT | DT40 Tdp1-/- hTDP1 cells, no CPT, ATP luminescence, 48 h | Potency, µM (series often up to 46.2 µM), without a hit: top-dose activity change, negative = growth inhibition, usual class: inhibitors | 15% of 420,000 active | AID 686978, 2013; further: on the % scale 0 is the no-effect control and ±100 the full control effect; nearly all actives have a fitted effect of over 55% in size
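DT40 Tdp1-/-;hTDP1 cells, no CPT (DMSO vehicle only), 400 cells/well; compounds pin-transferred; ≥48 hr, 37 °C; CellTiter-Glo 30 min RT dark, luminescence read.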
HepG2 viability: kills HepG2 cells in TGF-b inhibitor counter-screen; Potency, µM (top dose mostly 46.1 µM), without a hit: at the top dose activity change, negative = cytotoxicity, usual class: cytotoxic; HepG2 CAGA-GFP viability, ATP luminescence, 18 h; 0.76% of 410,000 active
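CellTiter-Glo luminescence gave cytotoxicity after 18 hours at 37 degrees C. The cells were HepG2 CAGA-GFP in 1% FBS DMEM, stimulated with 500 pg/mL TGF-beta after compound addition. %Activity was normalised to no-cell wells (complete cell-killing) and DMSO (no toxicity), and curves were fitted and classified.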
* = called active by the depositor; u = inconclusive; x = no result shown; ! = not active in a repeat; [ ] = dose if it differs, or a comment. In the library only some 17% were active in any assay of this set; here they are far more common. The call rests on the fitted dose curve; in most records, active means well fitted curve in the direction sought with a large enough effect; inconclusive means small, poorly fitted or top-dose-only effect, or another doubt; inactive means no such curve, though single readings can be large; an effect the other way counts as inactive or inconclusive. Potency means the concentration at half of the fitted maximal effect.

SMILES | DT40 TDP1 CPT | HT1080 IDH1KD tx | TGFb SMAD3 inh | HT1080-NT tox | DT40 TDP1 no CPT | HepG2 viability
CCCn1c(=O)c(C(=O)NCCc2ccc(OC)c(OC)c2)c(O)c2ccccc21 | u | -6% | u | -6% | u | -14%
Cc1ccc(C)c(NC(=O)Cc2nc(CCl)cs2)c1 | 26µM* | 9% | 2% | -1% | 21µM* | 5%
COc1ccc(C(C)(C)C)cc1NS(=O)(=O)c1cccc2cccnc12 | 26µM* | -1% | u | -10% | 18µM* | -20%
Cc1nc2c(sc(=S)n2Cc2ccco2)c(=O)n1CC(=O)Nc1cc(F)ccc1F | 12µM* | 8% | -27% | -1% | u | -31%
CC1(C)CC(=O)C2=C(C1)OC1=C(C(=O)CC(C)(C)C1)C2c1ccc(O)c([N+](=O)[O-])c1 | u | 4% | -2% | 1% | -12% | 3%
COc1cccc(CCN2CCC(CNS(=O)(=O)c3cc(-c4cc(C)no4)ccc3C)CC2)c1 | u | u | 16µM* | u | u | -110%
Cc1ccc2cc(C#N)c(N3CCCN(S(=O)(=O)c4ccc(F)cc4)CC3)nc2c1 | u | 10%[9.24 µM] | -6% | 8% | 15µM* | -3%
CC[N+](C)(C(=O)O)/C(=C\c1ccccc1)c1ccnc2ccccc12 (stereo unspecified) | u | x | 31% | x | u | 2%
COc1ccc(NC(=O)c2cc3ccccc3cc2OC)cc1 | 29µM* | 16µM* | -4% | 16µM* | u | -1%
O=C(CN1C(=O)CCC1=O)c1ccc(-c2ccccc2)cc1 | -10% | 25% | -1% | u | -25% | 5%
COc1cccc(CNC(=O)CN2C(=O)N(c3cc(C)ccc3C)S(=O)(=O)c3ccccc32)c1OC | 13µM* | x | u | x | 23µM* | -23%
O=C(Nc1ccc(Cl)cc1)N1CCN(c2ccccc2)CC1 | u | 4% | -2% | 6% | u | 5%
OCCN1CCN(Cc2cc(Cl)c3cccnc3c2O)CC1 | u | 3.2µM* | u | 5µM* | u | -26%
COc1ccc(NC(=O)N2CCN(c3cccc(C(F)(F)F)c3)CC2)cc1OC | u | -4% | u | -1% | 12µM* | -7%
Cc1ccc(OCC(=O)N(Cc2ccco2)c2c(N)n(Cc3ccccc3)c(=O)[nH]c2=O)cc1C | -23% | 5% | -12% | 7% | 18% | -22%
Cc1ccc(C)c(CSC2=NN3CCCC(=O)N=C3S2)c1 | u | -8% | -16% | -4% | 16µM* | -6%
O=C(NC1=NC2CCCCC2N1)c1ccccc1 (stereo unspecified) | 1% | 19% | 8% | 14% | u | 1%
Cc1ccc(C(=O)c2cn[nH]c2-c2ccccc2O)cc1 | u | 1% | -2% | 2% | u | -2%
CCOC(=O)C1=C[C@@H](C2CCCCC2)N(S(=O)(=O)c2ccc([N+](=O)[O-])cc2)[C@H]1c1ccccc1 | 21µM* | 8.2µM* | u | u | u | -10%
O=C(c1ccccc1)N1CCC(c2nc3ccccc3o2)CC1 | u | x | 0% | x | u | 4%
Cc1ccc(C(=O)CNc2ccc(C)c(Cl)c2)cc1 | u | 1% | 1% | -2% | -2% | -8%
CN(c1ccccc1)S(=O)(=O)c1ccc(NC(=O)c2ccc(-c3ccccc3)cc2)cc1 | 21µM* | -9% | -19% | u | u | -1%
CC(C)=CCC/C(C)=C/CNC(=O)CC1C[C@H](C(=O)N(C(C)C)C(C)C)[C@@]2(C)c3[nH]c4ccccc4c3CCN2C1=O (stereo partly specified) | 16µM* | -1% | -9% | -1% | 23µM* | -10%
CN(Cc1ccccc1)C(=O)c1cccc(NC(=O)Cc2ccc(NC(=O)C3CCCN(C(=O)CCc4ccccc4)C3)cc2)c1 (stereo unspecified) | 23µM* | -8% | -31% | -5% | 15µM* | -31%
Cc1nn(-c2ccccc2)c2sc(C(=O)N3CCc4ccccc4C3)cc12 | u | u | u | -28% | 23µM* | -20%
SMILES | DT40 TDP1 CPT | HT1080 IDH1KD tx | TGFb SMAD3 inh | HT1080-NT tox | DT40 TDP1 no CPT | HepG2 viability
COc1cc(C(=O)NNC(=S)NC(=O)c2ccccc2C)cc(OC)c1OC | 16µM* | u | u | -24% | u | -12%
C=C(CCC(=O)c1ccccc1)C(=O)c1ccccc1 | 6.5µM* | u | -33% | 26µM* | 2.1µM* | 10µM*
COc1cc(Cl)c(C)cc1NC(=O)c1cn(C2CCCC2)c(=O)c2c1c1ccccc1n2C | 0.65µM* | x | 0% | x | u | 3%
O=C(Nc1ccc2c(c1)OCO2)C1CC(=O)N(c2ccc3c(c2)OCCO3)C1 (stereo unspecified) | 9% | 3% | 0% | 14% | -3% | 7%
O=C(CNC(=O)c1ccccc1)Oc1cccc(Cl)c1 | 9% | 9% | -4% | 16% | 5% | 3%
COc1ccc(S(=O)(=O)N2CCc3cc(OC)c(OC)cc3C2)cc1 | u | -5% | -5% | -3% | -6% | -42%
C[C@@H]1CCCCO[C@@H](CN(C)S(=O)(=O)c2ccc(Cl)cc2)[C@@H](C)CN([C@H](C)CO)C(=O)c2cc(N(C)C)ccc2O1 | 10% | 0% | 0% | 6% | 10% | 5%
COc1ccc(OC)c(-c2ccnc(-n3ncc(C(=O)N(C)CCc4ccccn4)c3C)n2)c1 | -10%[9.04 µM] | x | x | x | -13% | x
CCCCCCCCN1C(=O)[C@H](CC(=O)NCC2CCCCC2)C[C@@]2(C(=O)OCC)CCC=C12 | 16µM* | u | x | u | 18µM* | x
COc1ccc(C)cc1S(=O)(=O)N1CCC(C(=O)NCCc2ccccc2)CC1 | -22% | 1% | u | -1% | u | -20%

Screens as filed in PubChem.
